# Screens deposited in PubChem BioAssay by National Center for Advancing Translational Sciences (NCATS).
# D2 ag-1 – D2 dopamine receptor (human) agonism; activation, % at 2 µM; AID 485358; P14416; HEK293 T-REx D2 cells, calcium flux agonist mode; actives 0.53% (n = 340,000);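 active = activation over 3 SD above normal in the single-dose calcium agonist read, cut at about 30% in these data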; note: 0% is about no effect
# Target sequence (P14416 whole entry, looked up): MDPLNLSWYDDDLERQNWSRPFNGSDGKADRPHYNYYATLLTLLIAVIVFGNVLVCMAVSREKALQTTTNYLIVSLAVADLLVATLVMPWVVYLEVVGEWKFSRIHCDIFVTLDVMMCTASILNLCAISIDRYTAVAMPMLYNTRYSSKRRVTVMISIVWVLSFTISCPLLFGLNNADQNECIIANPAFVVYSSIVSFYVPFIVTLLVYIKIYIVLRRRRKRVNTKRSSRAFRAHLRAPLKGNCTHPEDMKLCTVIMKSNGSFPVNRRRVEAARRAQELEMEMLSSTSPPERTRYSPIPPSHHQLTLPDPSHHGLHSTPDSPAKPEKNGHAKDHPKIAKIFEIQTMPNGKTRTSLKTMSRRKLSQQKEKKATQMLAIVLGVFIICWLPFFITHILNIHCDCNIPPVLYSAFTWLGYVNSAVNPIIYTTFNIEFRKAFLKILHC
#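 Agonism scored from kinetic calcium signal (1 read/sec, 180 s) following compound pin transfer, after a 10 s baseline. Cells: HEK293 Trex line expressing inducible D2 receptor coupled to calcium, dye-loaded after overnight culture at 30 C.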
# D2 ag-2 – human D2 receptor agonism in beta-arrestin assay. actives 0.084% (n = 360,000). activation, % (no concentration beside the values). DiscoveRx PathHunter D2 beta-arrestin, luminescence, 90 min; 100% = 57 uM dopamine signal. P14416; in the data active = activation above about 40%
#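 DiscoveRx PathHunter D2 beta-arrestin cells (2,100/well) attached overnight, then compound-stimulated 90 min at 37 C in HBSS/10 mM HEPES/0.1% Tween-20 buffer; beta-galactosidase complementation read by luminescence after 1 h at ambient temperature. Dopamine 57 uM final (EC100) as control.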
# D2 PAM-1 – positive allosteric modulators of human D2 dopamine receptor; potentiation, % (test concentration not listed); P14416; DiscoveRx D2 beta-arrestin cells, luminescence, 90 min; 100% = 57 uM dopamine signal; actives 0.23% (n = 360,000); in the data active = potentiation above about 50%
#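 PathHunter beta-arrestin assay in DiscoveRx D2 cells. Compounds were added with an EC20 of dopamine (50 nM final) for 90 min at 37 deg C. Luminescence was read 1 h after detection reagent, with 57 uM dopamine as the EC100 control.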
# D2 PAM-2 – positively modulates the human D2 dopamine receptor allosterically; HEK293 T-REx D2, calcium flux, EC20 dopamine potentiation; potentiation, % at 10 µM; actives 0.34% (n = 340,000); AID 485347;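 active = potentiation over 3 SD above the plate norm, cut at about 30% in these data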; note: 0% is about no effect
#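 Primary screen. Calcium kinetics in induced HEK293 T-REx D2 cells: compound pre-addition 180 s, EC20 dopamine, 180 s more.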
# D2 antagonist – D2 dopamine receptor (human) antagonism | HEK293 TREx D2 cells, calcium flux, dopamine EC80 | AID 485344 | actives 2% (n = 340,000) | P14416 | inhibition, % at 10 µM; in the data active = inhibition above about 30%; inactive = below that, where a call was filed; note: 0% is about no effect
#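 Cells plated overnight at 30 C with tetracycline; no-wash calcium dye, 30–90 min RT; 10 s baseline; compound pinned; 180 s read; EC80 dopamine added; another 180 s read.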
# Numbers without * were called inactive; · = no result given. This is a sample that favours compounds with a hit; in the whole collection about 2.4% have one here.
SMILES,D2 ag-1,D2 ag-2,D2 PAM-1,D2 PAM-2,D2 antagonist
COc1cc2c(cc1NC(=O)C(C)Oc1ccc(Cl)cc1Cl)oc1ccccc12 (stereo not given),1,·,·,9,·
C/C=C(\C)C(=O)Nc1cccc(C2=NOC3(C2)C[C@H](C(N)=O)N(C(=O)c2cc([N+](=O)[O-])cc([N+](=O)[O-])c2)C3)c1 (stereo not given in full),0,12,71*,-6,14
COc1ccc(NC(=O)C(c2ccc(OC)cc2)N(C)C(=O)CNC(C)=O)cc1 (stereo not given),0,-1,-9,-4,38*
O=C(Nc1ccc(Cl)cc1)N1CCC(CN2CCCCCC2)CC1,0,·,·,-11,·
O=C(NC1CCCCC1)C(c1ccncc1)N(C(=O)c1csnn1)c1ccc(F)cc1 (stereo not given),1,-1,-14,-1,37*
Cc1cc(NC(=O)CCC(=O)N(Cc2ccco2)C2(C(=O)NC3CCCC3)CCC(C)CC2)no1 (stereo not given),0,-1,-12,4,0
COc1cc(C2CC(=O)Oc3c(C(CCN4CCCC(C)C4)c4ccc(N(C)C)cc4)c(OC)cc(OC)c32)cc(OC)c1OC (stereo not given),0,1,-24,-18,44*
NC(=O)c1ccccc1NC(=O)CC12CC3CC(CC(Br)(C3)C1)C2,5,-1,-5,36*,-5
CCOc1ccc(N(C(C)C(=O)NCCSc2ccc(Cl)cc2)S(C)(=O)=O)cc1 (stereo not given),2,·,·,-9,·
Cc1cccc(C)c1OCC1CNC(=O)O1 (stereo not given),0,0,0,3,36*
Cc1cc(C)c2sc(NNC(=O)C3COc4ccccc4O3)nc2c1 (stereo not given),-1,-4,-6,-3,33*
CC1CN(CCOc2ccccc2-c2ccccc2)CC(C)O1 (stereo not given),0,-6,-25,-17,71*
COc1ccc(C(C(=O)NC2CCCCC2)N(C(=O)CCl)c2ccc(C)cc2)cc1 (stereo not given),3,-8,15,2,-5
C=CCn1c(SCC(=O)Nc2ccc(OC)cc2)nc2c([nH]c3ccccc32)c1=O,1,0,0,11,33*
CCCCCC(=O)Nc1cc(N(C)C)nc2ccccc12,-1,-9,-21,-12,35*
COc1ccc(C2=NN(C(=O)CSc3nc(=O)n4cc(C)ccc4n3)C(c3ccc(C)cc3)C2)cc1 (stereo not given),0,6,-13,-6,41*
COC(=O)c1ccc(CN2C(=O)c3ccccc3C2=O)cc1,0,1,1,3,-10
COCCn1c(SCC(=O)NCc2ccc3c(c2)OCO3)nnc1C(C)C,1,-2,-3,0,-18
O=c1c2c(nc3cc(-c4ccc(Br)cc4)[nH]n13)CCCC2,11,-2,-13,-27,54*
CCN1CCN(S(=O)(=O)c2ccc(Cl)c(C(=O)NC3CCCC3)c2)CC1,0,3,-6,-7,47*
O=C(Nc1ccccc1F)c1oc2ccccc2c1NC(=O)c1c(F)cccc1F,·,·,·,1,·
O=C(CCNC(=O)C1CCN(S(=O)(=O)c2ccc(F)cc2)CC1)NCc1ccc(F)cc1,1,4,3,4,33*
CCC(=Cc1ccccc1OC)c1ccncc1,·,4,-4,·,·
Cc1ccc(-n2nc(C)c3c(C(=O)NCCc4ccc(S(N)(=O)=O)cc4)cc(C)nc32)cc1,·,·,·,3,·
CC(=O)N1Cc2ccccc2C(C)CC12CCCC2 (stereo not given),-1,-5,0,-3,31*
SMILES,D2 ag-1,D2 ag-2,D2 PAM-1,D2 PAM-2,D2 antagonist
Nc1cc(C(F)(F)F)ccc1Nc1ccccc1,0,3,1,-7,67*
CCN1CCSc2ccc(C(=O)NCc3cccc(F)c3)cc21,1,-6,-9,-15,44*
O=C(N/N=C/c1cn(-c2ccccc2)nc1-c1cc2ccccc2o1)c1c[nH]c2ccccc12,-1,-2,5,4,34*
CCCS(=O)(=O)N1CCC(C(=O)NCCN2CCC(Cc3ccccc3)CC2)CC1,38*,1,-5,-21,34*
COc1cccc(C2C=C(c3ccc(C)cc3)Nc3c(C(=O)Nc4ccc(F)cc4)cnn32)c1OC (stereo not given),0,·,·,-4,·
CN(C)S(=O)(=O)c1cccc(NC(=O)CNc2cccc(S(=O)(=O)N3CCCCC3)c2)c1,·,-2,-14,·,·
Cc1ccccc1C(=O)NCCNC(=O)c1ccccn1,3,-5,-8,0,-3
COC(=O)c1cc2sc(Cl)cc2n1CC(=O)Nc1cc(C)cc(C)c1,0,·,·,-8,·
Cc1ccccc1C(=O)NC(CC(C)C)C(=O)N1CCN(c2ccccc2)CC1 (stereo not given),0,0,-9,31*,-3
CCn1c(CC(=O)Nc2ccccc2F)nnc1SCC(=O)NC1CCCCC1,2,-2,-4,-1,-18
CC(=O)c1c(NCc2ccccc2)nc(=O)n(-c2ccccc2)c1C,1,-7,-12,-7,40*
CCOc1ccc(S(=O)(=O)N(C)CC(=O)NCc2ccco2)cc1,-3,0,-3,·,6
O=C(O)CCn1nnc(-c2cccs2)n1,0,-1,-11,0,-19
CCOC(=O)c1cccc(NC(=O)Cn2ncc3c4ccccc4n(Cc4ccccc4)c3c2=O)c1,0,·,·,-1,·
Cc1ccc(CCNC(=O)Cc2ccc(NC3=NC4CS(=O)(=O)CC4S3)cc2)cc1 (stereo not given),0,-6,-5,-4,38*
CCOc1ccccc1CNC(=O)C1CCN(c2nn3cc(-c4ccc(F)cc4)nc3s2)CC1,1,·,·,6,·
O=C(COC(=O)C1CC(O)CN1S(=O)(=O)c1ccc(Cl)cc1)c1ccccc1 (stereo not given),-1,1,-16,2,-27
CCN(Cc1ccccc1)Cc1c(O)ccc2c(=O)c(-c3ccccc3Cl)c(C(F)(F)F)oc12,0,·,·,-12,·
Cn1c(CN2CCCC2)nc2cc(NC(=O)COc3ccccc3)ccc21,0,0,-40,-23,47*
CCn1c(=O)c2cc(C(=O)Nc3cccc(C(F)(F)F)c3)sc2c2ccccc21,·,·,·,2,·
COC(=O)c1ccc(-n2c(C)cc(/C=N/n3cnnc3)c2C)cc1,1,0,15,6,31*
O=C(Nc1ccccc1)c1nc[nH]c1C(=O)O,0,·,·,5,·
CCn1c(=NC(=O)c2ccc3c(c2)OCCO3)sc2c(C)ccc(OC)c21,·,·,·,12,·
CCC(C)c1ccc(S(=O)(=O)N2CCN(CC(O)COCC3CCCO3)CC2)cc1 (stereo not given),-1,-4,-9,-9,33*
Cc1oc2ncnc(N3CCCCC3)c2c1C(=O)N1CCN(c2cccc(C(F)(F)F)c2)CC1,-2,·,·,0,·
O=C1C=C(c2ccccc2)OC2(CCCC2)O1,0,-3,-3,38*,-2
COc1ccc(CCNC(=O)Cc2c(C)c3cc4c(C)coc4cc3oc2=O)cc1OC,·,·,·,-2,·
